Test results: PubChem BioAssay (Tox21)
Values joined by “and” are separate entries in the source; they are usually repeats but may differ in a detail not shown here. Identical values can stand only once. Inconclusive results are not listed. Entries that show only a call come without a potency. Where a structure was tested more than once in an assay, its records may differ in their call. Active and inactive are the calls of the source. Calls follow the shape of the dose curve; as a rule, active = well fitted activation curve with a large enough effect in the repeat runs; inconclusive = weak or mixed curves; inactive = flat fitted curve, though single readings scatter.

Assay: A CellTox Green Cytotoxicity Assay to monitor cytotoxicity in HEK293 cells - 8 hour (AID 1224884); also: nearly all actives have a fitted effect of over 35% in size
Conditions: CellTox Green fluorescence; series mostly up to 76.8 µM
Excerpt: National Center for Advancing Translational Sciences [NCATS]
NIH Chemical Genomics Center [NCGC]
U.S. Environmental Protection Agency [EPA]
National Institutes of Environmental Health Sciences [NIEHS]
National Toxicology Program [NTP]
Cell-based models are critical for drug discovery. Determining the natural cytotoxic effects resulting from test compounds is an essential research activity. A CellTox Green Cytotoxicity Assay to monitor cytotoxicity in real time of continues cell culture during 40 hours of the compound treatment was used to screen Tox21 10K library compounds in Hek293 cells. CellTox Green Cytotoxicity Assay is a nonlytic, homogeneous, biofluorescent method to measure cytotoxicity in cell culture after experimental manipulation. The assay system uses a proprietary asymmetric cyanine dye that is excluded from viable cells but preferentially stains the dead cell's DNA. […] Viable cells produce no appreciable increases in fluorescence. Therefore, the fluorescence signal produced by the binding interaction with dead cell DNA is proportional to cytotoxicity.
The mixture of Hek293 cell suspension and reagents were dispensed at 600cells/6 ul/well in 1536-well tissue culture treated black solid bottom plates using a Multidrop dispenser. After the assay plates were incubated at a 37 C/5% CO2 incubator for 5 hours, 23 nL of compounds dissolved in DMSO, positive and negative controls was transferred to the assay plate by a pintool work station. The plates were incubated at 37 C for 40 hours. The fluorescence intensity were measured at 0h, 8h, 16h, 24h, 32h and 40h time points using ViewLux plate reader during compound treatment.
Potency is read from the fitted curve at half-maximal effect.

SMILES	Potency
COP(=O)(OC)C(O)C(Cl)(Cl)Cl (stereo not given)	inactive
CCCCn1cc[n+](C)c1C	inactive
Oc1ccccc1-c1ccccc1	inactive
CCCCn1cc[n+](C)c1	inactive
Oc1cccc2cccnc12	inactive
Nc1ccc(-c2ccc(N)c(Cl)c2)cc1Cl	inactive and 49 µM (active)
O=c1[nH]c(=O)n(Cl)c(=O)n1Cl	inactive
CC(=O)[O][Hg][c]1ccccc1	inactive
CC(=O)O	inactive
CCCCCCn1cc[n+](C)c1	inactive
N#CS	inactive
O=C(O)C(Cl)(Cl)Cl	inactive
O=C(O)CCl	inactive
CCNc1nc(Cl)nc(NCC)n1	inactive
CCCCCCCCCCCCCC[P+](CCCCCC)(CCCCCC)CCCCCC	19.6 µM (active) and 22.1 µM (active) and inactive
CCCC[N+]1(C)CCCC1	inactive
O=P1(N(CCCl)CCCl)NCCCO1 (stereo not given)	inactive
Cc1cc(Cl)ccc1OCC(=O)O	inactive
Nc1ccccc1	inactive
C[N+](C)(C)Cc1ccccc1	inactive

SMILES	Potency
O=C(O)COc1ccc(Cl)cc1Cl	inactive
COc1ccccc1N	inactive
CCCn1cc[n+](C)c1	inactive
CNC	inactive
CN(C)[C@@H]1C(=O)C(C(N)=O)=C(O)[C@@]2(O)C(=O)C3=C(O)c4c(O)cccc4[C@@](C)(O)[C@H]3[C@H](O)[C@@H]12	inactive
CC[N+](CC)(CC)CC	inactive
CCCC[n+]1ccc(C)cc1	inactive and 21.8 µM (active)
CCCCCCCCCCCCn1cc[n+](C)c1	inactive and 55.9 µM (active)
O=C(O)CC(O)(CC(=O)O)C(=O)O	inactive
O=C(O)c1nc(Cl)ccc1Cl	inactive
CCCC[N+]1(C)CCCCC1	inactive and 55.7 µM (active)
C=CCOC(Cn1ccnc1)c1ccc(Cl)cc1Cl (stereo not given)	inactive
COCC(=O)N(c1c(C)cccc1C)C(C)C(=O)OC (stereo not given)	inactive
COP(=O)(OC)OC=C(Cl)Cl	inactive
CCCCCCCCCCCCCCCCn1cc[n+](C)c1	inactive and 49.4 µM (active)
CCn1cc[n+](C)c1C	inactive
CCCC[n+]1cccc(C)c1	inactive
CCCC[n+]1ccccc1	inactive
O=[N+]([O-])O	inactive
CCOP(=S)(OCC)Oc1ccc2c(C)c(Cl)c(=O)oc2c1	inactive
